Reference: ChEMBL document CHEMBL4513146, “CO-ADD screening of Karazin Kharkiv National University (Ukraine) compounds”
Entries with a potency or affinity are not part of this list.

Legend:
[1] = test system: Klebsiella pneumoniae; conditions: Concentration 32 ug.mL-1;; ASSAY_TEST Inhibition of Bacterial Growth; detection method Absorption (OD600); MEDIA CAMHB; plate type 384well; NBS; CORNING #3640; time 18 hr
[2] = test system: Candida albicans; conditions: Concentration 32 ug.mL-1; ASSAY_TEST Inhibition of Fungal Growth; detection method Absorption (OD530)
[3] = test system: Cryptococcus neoformans; conditions: Concentration 32 ug.mL-1; ASSAY_TEST Inhibition of Fungal Growth; detection method Resazurin; Absorption (OD600-OD570); plate type 384well; NBS; CORNING #3640

SMILES	Inhibition [1]	Inhibition [2]	Inhibition [3]
O=C(Cn1nc2c(SCc3ccccc3)nccn2c1=O)NC1CCCCC1	7.95%	4.49%	-7.22%
Cc1c(Cl)cccc1NC(=O)Cn1nc2c(SCc3ccccc3)nccn2c1=O	1.96%	2.12%	-7.14%
O=C(CSc1nnc2c(=O)n(-c3ccccc3)ccn12)N1CCN(c2ccc(F)cc2)CC1	13.33%	-0.45%	-26.48%
CCc1nnc2c(S(=O)(=O)N(Cc3cc(F)cc(F)c3)c3ccc(C)cc3)cccn12	20.07%	3.29%	-8.74%
Cc1ccc(N(Cc2ccccc2)S(=O)(=O)c2ccc3nncn3c2)cc1F	4.64%	0.48%	-7.94%
O=C(Cn1nc2c3cc(-c4ccc(F)cc4)nn3ccn2c1=O)Nc1ccc(Br)cc1	2.07%	14.76%	4.1%
O=C(Cn1nc2c3cc(-c4ccc(Cl)cc4)nn3ccn2c1=O)N1CCN(c2ccccc2)CC1	10.64%	0.94%	-23.41%
CC(C)(C)NC(=O)Cn1nc2n(Cc3ccco3)c(=O)c3sccc3n2c1=O	9.07%	1.61%	-14.16%
Cc1ccc(Sc2nccn3c(=O)n(CC(=O)Nc4c(C)cc(C)cc4C)nc23)c(C)c1	17.85%	-0.74%	-21.38%
N#Cc1ccccc1NC(=O)Cn1nc2c(Oc3ccccc3)nccn2c1=O	2.81%	-0.12%	-5.65%
COc1cccc(Oc2nccn3c(=O)n(CC(=O)Nc4ccc(C(C)C)cc4)nc23)c1	-4.77%	3.55%	-2.79%
COC(=O)c1ccc(CN(c2ccc(F)cc2)S(=O)(=O)c2cccn3c(C)nnc23)o1	11.43%	3.23%	-7.89%
Cc1cccc(NC(=O)CSc2nnc3c4cc(-c5ccc(F)cc5)nn4ccn23)c1C	0.2%	1.75%	-21.34%
CCc1nnc2ccc(S(=O)(=O)N(Cc3ccc(OC)c(F)c3)c3ccccc3)cn12	-3.43%	-0.62%	-5.32%
Cc1ccc(-c2ccc3nn(Cc4cccc(Cl)c4)c(=O)n3n2)cc1C	12.21%	1.14%	-10.16%
Cc1ccccc1NC(=O)Cn1nc2c3cc(-c4ccc(Cl)cc4)nn3ccn2c1=O	14.64%	1.52%	-18.17%
CCCCc1ccc(NC(=O)Cn2nc3ccc(C(=O)Nc4ccc(OC)cc4)cn3c2=O)cc1	-3.83%	18.36%	-8.8%
Cc1cc2nn(CC(=O)N3CCCC3)c(=O)n2c(Nc2ccc(C)c(F)c2)n1	9.72%	0.7%	-5.41%
COc1cc(OC)c(NC(=O)Cn2nc3c(Oc4ccc(C)cc4)nccn3c2=O)cc1Cl	2%	2.42%	-3.76%
O=C(CCc1nnc2c(N3CCCCC3)nc3ccccc3n12)NCCc1ccc(Cl)cc1	17.22%	2.39%	-25.04%
CSc1ccc(CNC(=O)Cn2nc3c(N4CC(C)CC(C)C4)nccn3c2=O)cc1 (stereo not drawn)	6.58%	0.13%	-5.38%

SMILES	Inhibition [1]	Inhibition [2]	Inhibition [3]
C=Cc1ccc(CSc2nnc3c(=O)n(-c4ccc(Br)cc4)ccn23)cc1	3.16%	0.16%	-7.54%
Cc1[nH]c2ccccc2c1C(=O)CSc1nnc2c(=O)n(-c3ccccc3)ccn12	21.07%	0.47%	-10.08%
O=c1c2sccc2n2c(=O)n(Cc3ccc(F)cc3)nc2n1Cc1cccs1	10.32%	43.23%	-26.83%
CCCc1nnc2c(=O)n(CC(=O)Nc3cccc(C(C)=O)c3)c3ccccc3n12	-4.73%	6.89%	-25.21%
COc1ccc(OC)c(NC(=O)Cn2nc3c4c5c(sc4ncn3c2=O)CCCC5)c1	8.89%	0.7%	-30.54%
O=C(Cn1nc2c(N3CCOCC3)nccn2c1=O)NCc1ccc(Cl)cc1	8.43%	3.53%	-3.97%
O=C(Cn1nc2ccc(C(=O)NCc3ccccc3)cn2c1=O)Nc1ccc2c(c1)OCO2	7.16%	3.87%	-36.87%
CCOc1ccc(-n2ccn3c(SCC(=O)Nc4cc(OC)cc(OC)c4)nnc3c2=O)cc1	3.96%	2.98%	-7.81%
Cc1ccc(NC(=O)CSc2nc3ccccc3n3c(C(C)C)nnc23)cc1Cl	1.48%	-0.39%	-22.27%
Cc1cccc(C)c1NC(=O)Cn1nc2ccc(SCc3ccc(Cl)cc3)nn2c1=O	-2.95%	27.65%	-10.13%
COc1ccccc1-n1ccn2c(SCc3ccccc3F)nnc2c1=O	11.1%	2.31%	-5.25%
CCc1nnc2c(S(=O)(=O)N(Cc3cccc(C)c3)c3cccc(Cl)c3)cccn12	3.49%	3.58%	-6.66%
O=S(=O)(c1cccn2c(SCc3c(F)cccc3Cl)nnc12)N1CCCC1	5.57%	-0.64%	-6.69%
O=C(CSc1nnc2c3cc(-c4ccccc4)nn3ccn12)NCc1ccc(Cl)cc1	14.11%	6.05%	-28.72%
Cc1ccc(Oc2nccn3c(=O)n(CC(=O)NCc4cccs4)nc23)cc1	11.41%	2.18%	-8.11%
COc1ccc(-c2cc3c4nn(CC(=O)Nc5ccc(OC)cc5OC)c(=O)n4ccn3n2)cc1	12.55%	0.69%	-8.54%
CCC(C)NC(=O)Cn1c(=O)c2nnc(C)n2c2ccccc21 (stereo not drawn)	11.59%	0.05%	-11.45%
O=c1c2sccc2n2c(=O)n(Cc3c(F)cccc3Cl)nc2n1Cc1cccs1	11.77%	-0.79%	-29.08%
CC(C)c1nnc2c(SCC(=O)N3CCN(c4ccc(F)cc4)CC3)nc3ccccc3n12	12.93%	-0.12%	-22.8%
CCc1nnc2c(S(=O)(=O)N(Cc3ccc(C)cc3)c3ccc(C(C)C)cc3)cccn12	10.84%	9.31%	-8.19%
O=c1n(Cc2nc(-c3ccc(OC(F)(F)F)cc3)no2)nc2ccc(-c3ccccc3)nn12	8.49%	3.85%	-17.12%

SMILES	Inhibition [1]	Inhibition [2]	Inhibition [3]
Cc1cccc(NC(=O)Cn2nc3ccc(SC(C)(C)C)nn3c2=O)c1	5.1%	1.46%	-8.45%
COc1ccccc1NC(=O)CSc1nnc2c(=O)n(-c3ccc(C)c(C)c3)ccn12	7.95%	1.21%	-7.82%
O=C(CSc1nnc2c3cc(-c4ccc(F)cc4)nn3ccn12)Nc1ccccc1C(F)(F)F	-6.96%	5.14%	-18.14%
Cc1ccc(Oc2nc3ccccc3n3c(=O)n(CC(=O)Nc4ccc5c(c4)OCO5)nc23)cc1	4.57%	10.98%	-25.85%
N#CCn1nc2n(Cc3ccccc3)c(=O)c3ccc(C(=O)NC4CCCCC4)cc3n2c1=O	4.19%	1.65%	-13.83%
O=c1n(Cc2cccc(Br)c2)nc2ccc(-c3ccccc3)nn12	10.27%	5.28%	-13.38%
Cc1ccc(-c2ccc3nnc(CCC(=O)NCc4ccc(Br)cc4)n3n2)cc1	19%	1.12%	-7.91%
COc1ccc(N(Cc2ccc(OC)c(F)c2)S(=O)(=O)c2ccc3nncn3c2)cc1	12.76%	2.89%	0.06%
COc1ccc(NC(=O)Cn2nc3c(Oc4ccccc4)nccn3c2=O)cc1OC	4.37%	1.92%	-7.08%
O=C(Cn1nc2c(Oc3ccccc3)nc3ccccc3n2c1=O)Nc1ccc2c(c1)OCO2	4.55%	16.43%	-9.27%
CCOc1ccc(-n2ccn3c(SCC#N)nnc3c2=O)cc1	5.38%	1.02%	-3.42%
Cc1cc(NC(=O)Cn2nc3ccc(SC(C)(C)C)nn3c2=O)ccc1Br	5.26%	32.86%	-21.27%
CCc1nnc2c(S(=O)(=O)N(Cc3cc(F)cc(F)c3)c3ccc(F)cc3)cccn12	-0.25%	4.45%	-8.28%
CCCCOc1ccc(-c2cc3c4nnc(SCC(=O)Nc5cccc(C#N)c5)n4ccn3n2)cc1	-0.44%	7.68%	-23.71%
O=C(Cn1nc2c3cc(-c4ccccc4)nn3ccn2c1=O)N1CCCc2ccccc21	12.97%	-0.58%	-23.31%
COc1ccc(OC)c(NC(=O)Cn2nc3ccc(SCc4ccc(Cl)cc4)nn3c2=O)c1	2.51%	9.63%	-22.41%
N#Cc1ccc(NC(=O)Cn2nc3c(SCc4ccc(Cl)cc4)nccn3c2=O)cc1	12.55%	4.94%	-19.24%
COc1ccc(NC(=O)CSc2nnc3c(=O)n(-c4ccc(Br)cc4)ccn23)cc1	8.82%	5.75%	-12.25%
CCOc1ccccc1NC(=O)Cn1nc2c3c4c(sc3ncn2c1=O)CCCC4	2.08%	2.9%	-12.75%
